{"source": "the supplement of paper PMC8975748", "note": "Counter-ions that a name gives are not always drawn.", "data": [{"test_system": "Saccharomyces cerevisiae BY4741 SeMeCo community", "assay": "z-score of subpopulation abundance vs DMSO median, subpopulation auxotrophic for LM; higher = larger share of this subpopulation than in DMSO controls", "conditions": "10 µM; 24 h; SM minimal medium; subpopulation (auxotrophy): LM", "description": "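Fluorescent four-plasmid SeMeCo (self-establishing metabolically cooperating S. cerevisiae BY4741 community; plasmids pH-mRuby2, pL-mWasabi, pU-eCFP, pM-TagRFP657) was grown 24 h in minimal SM medium with each Selleck FDA-approved drug at 10 µM in 384-well plates. Cells were fixed and imaged by high-content confocal microscopy. For each auxotrophic subpopulation (and the prototroph), a z-score gives the deviation from the DMSO vehicle-control population median.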", "values": [{"smiles": "CN1[C@@H]2CC[C@H]1C[C@@H](OC(=O)[C@H](CO)c1ccccc1)C2", "note": "[Hyoscyamine]", "z-score of subpopulation abundance": -0.17}, {"smiles": "C=C(C)[C@H]1Cc2c(ccc3c2O[C@@H]2COc4cc(OC)c(OC)cc4[C@@H]2C3=O)O1", "note": "[Rotenone (Barbasco)]", "z-score of subpopulation abundance": -0.22}, {"smiles": "C=CCN1C[C@H](C(=O)N(CCCN(C)C)C(=O)NCC)C[C@@H]2c3cccc4[nH]cc(c34)C[C@H]21", "note": "[Cabergoline]", "z-score of subpopulation abundance": -0.31}, {"smiles": "COc1ccc2c3c([nH]c2c1)C(C)=NCC3", "note": "[Harmaline]", "z-score of subpopulation abundance": 4.83}, {"smiles": "O=c1cccc2n1C[C@@H]1CNC[C@H]2C1", "note": "[Cytisine]", "z-score of subpopulation abundance": -0.02}, {"smiles": "CCN(C)C(=O)Oc1cccc([C@H](C)N(C)C)c1", "note": "[Rivastigmine]", "z-score of subpopulation abundance": -0.54}, {"smiles": "COc1ccc2[nH]cc(CCN)c2c1", "note": "[5-Methoxytryptamine]", "z-score of subpopulation abundance": 0.28}, {"smiles": "COc1cc2c(cc1OC)C1CC(=O)C(CC(C)C)CN1CC2", "note": "(centres undefined) [Tetrabenazine (Xenazine)]", "z-score of subpopulation abundance": 0.75}, {"smiles": "CNC1CC(N)C(O)C(OC2OC(CO)C(O)C3OC4(OC(C(N)CO)C(O)C(O)C4O)OC23)C1O", "note": "(centres undefined) [Hygromycin B]", "z-score of subpopulation abundance": -0.12}, {"smiles": "CN[C@@H]1[C@@H](O)[C@@H](O[C@@H]2[C@@H](O)[C@H](O[C@H]3O[C@H]([C@@H](C)O)[C@@H](O)[C@H](O)[C@H]3N)[C@@H](N)C[C@H]2N)OC[C@]1(C)O", "note": "[Geneticin (G418 Sulfate)]", "z-score of subpopulation abundance": 0.61}, {"smiles": "Cn1cc(C2=C(c3cn(C4CCN(Cc5ccccn5)CC4)c4ccccc34)C(=O)NC2=O)c2ccccc21", "z-score of subpopulation abundance": -1.68}, {"smiles": "C[C@@H]1CC[C@H]2[C@@H](C)C(=O)O[C@@H]3O[C@@]4(C)CC[C@@H]1[C@]32OO4", "note": "[Artemisinin]", "z-score of subpopulation abundance": -1.74}, {"smiles": "CN(C)[C@@H]1C(=O)C(C(N)=O)=C(O)[C@@]2(O)C(=O)C3=C(O)c4c(O)cccc4[C@@](C)(O)[C@H]3C[C@@H]12", "note": "[Tetracycline HCl]", "z-score of subpopulation abundance": -0.24}, {"smiles": "C#C[C@]1(O)C=C[C@H]2[C@@H]3CCC4=CC(=O)CC[C@@H]4[C@H]3CC[C@@]21CC", "note": "[Gestodene]", "z-score of subpopulation abundance": 0.29}, {"smiles": "CC(=O)OCC1=C(C(=O)O)N2C(=O)C(N)C2SC1", "note": "(centres undefined) [7-Aminocephalosporanic acid]", "z-score of subpopulation abundance": -0.28}, {"smiles": "CCOC(=O)Nc1ccc(NCc2ccc(F)cc2)cc1N", "note": "[Retigabine]", "z-score of subpopulation abundance": -0.12}, {"smiles": "Oc1cccc2cccnc12", "note": "[8-Hydroxyquinoline]", "z-score of subpopulation abundance": -0.41}, {"smiles": "C=CC[C@]1(O)CC[C@H]2[C@@H]3CCC4=CC(=O)CCC4=C3C=C[C@@]21C", "note": "[Altrenogest]", "z-score of subpopulation abundance": 0.15}, {"smiles": "CN1[C@@H]2C[C@@H](OC(=O)[C@H](CO)c3ccccc3)C[C@H]1[C@@H]1O[C@@H]12", "note": "[Scopolamine HBr]", "z-score of subpopulation abundance": -0.51}, {"smiles": "CN1c2ccccc2C(NCCCCCCC(=O)O)c2ccc(Cl)cc2S1(=O)=O", "note": "(centres undefined) [Tianeptine sodium]", "z-score of subpopulation abundance": -0.12}, {"smiles": "NCCc1c[nH]c2ccc(O)cc12", "note": "[Serotonin HCl]", "z-score of subpopulation abundance": -1.09}, {"smiles": "COC(=O)C1=CCCN(C)C1", "note": "[Arecoline HBr]", "z-score of subpopulation abundance": 0.61}, {"smiles": "C=CN1CCCC1=O.II", "note": "[Povidone iodine]", "z-score of subpopulation abundance": -0.46}, {"smiles": "CN(C)[C@@H]1C(=O)C(C(N)=O)=C(O)[C@@]2(O)C(=O)C3=C(O)c4c(O)cccc4[C@@](C)(O)[C@H]3[C@H](O)[C@@H]12", "note": "[Oxytetracycline (Terramycin)]", "z-score of subpopulation abundance": -0.04}, {"smiles": "NC(=O)CN1CCCC1=O", "note": "[Piracetam]", "z-score of subpopulation abundance": 1.96}, {"smiles": "CN1[C@@H]2C[C@@H](OC(=O)[C@H](CO)c3ccccc3)C[C@H]1[C@@H]1O[C@@H]12", "note": "[Scopolamine HBr trihydrate]", "z-score of subpopulation abundance": -0.12}, {"smiles": "C[N+]12CCC(CC1)C(OC(=O)C(O)(c1ccccc1)c1ccccc1)C2", "note": "(centres undefined) [Clidinium Bromide]", "z-score of subpopulation abundance": -0.72}, {"smiles": "C[C@@H]1O[C@@H](O[C@H]2C[C@@H](O)[C@]3(CO)[C@H]4[C@H](O)C[C@]5(C)[C@@H](C6=CC(=O)OC6)CC[C@]5(O)[C@@H]4CC[C@]3(O)C2)[C@H](O)[C@H](O)[C@H]1O", "note": "[Ouabain]", "z-score of subpopulation abundance": -0.83}, {"smiles": "O=[N+]([O-])C(Br)(CO)CO", "note": "[Bronopol]", "z-score of subpopulation abundance": -0.89}, {"smiles": "C[N+]1(C)[C@@H]2C[C@@H](OC(=O)[C@H](CO)c3ccccc3)C[C@H]1[C@@H]1O[C@@H]12", "note": "[Methscopolamine]", "z-score of subpopulation abundance": -0.56}, {"smiles": "CN(C)[C@@H]1C(=O)C(C(N)=O)=C(O)[C@@]2(O)C(=O)C3=C(O)c4c(O)cccc4[C@@](C)(O)[C@H]3[C@H](O)[C@@H]12", "note": "[Oxytetracycline Dihydrate]", "z-score of subpopulation abundance": -0.49}, {"smiles": "CCCCCCCCCCCCCCCC[n+]1ccccc1", "note": "[Cetylpyridinium Chloride]", "z-score of subpopulation abundance": 0.44}, {"smiles": "O=c1[nH]c2ccccc2n1CCCN1CCC(n2c(=O)[nH]c3cc(Cl)ccc32)CC1", "note": "[Domperidone]", "z-score of subpopulation abundance": -0.04}, {"smiles": "NCC(O)c1ccc(O)cc1", "note": "(racemic) [(+,-)-Octopamine HCl]", "z-score of subpopulation abundance": 0}]}]}
